PNC inhibitor = inhibitors of perinucleolar compartment assembly | PC3M PTB-GFP, PNC prevalence imaging, 16 h; active compounds read low | activity change (PNC), negative = inhibition, % at 10 µM | AID 2417 | hit rate 3.1% among 140,000;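 active = readout at or below -70, meaning at least 70% loss of cells showing the perinucleolar compartment, a nuclear body marking cancer cells; inconclusive = readout between -30 and a set limit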;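 note: plate controls were DMSO wells for no effect and camptothecin positive control wells for full effect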
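Compounds are pinned in duplicate onto adhered PC3M cells stably expressing GFP-tagged PTB and incubated 16 h at 37 C. Cells are then fixed, nuclei stained with Hoechst, and PNC-positive cells counted.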
15-hLO-2 inh = blocks human 15-lipoxygenase 2 activity. O15296. purified 15hLO-2, xylenol orange hydroperoxide absorbance. Potency, µM (series often up to 57.1 µM), for the others: at the highest dose activity change, negative = inhibition, most hits filed as inhibitors. hit rate 0.56% among 110,000. AID 881; note: potency is the fitted concentration of half-maximal effect; nearly all actives have a fitted effect of over 60% in size
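Read-out: hydroperoxide product oxidises ferrous iron, measured as xylenol orange complex via the 573-to-405 nm absorbance ratio after 30 min. Reaction: 50 nM enzyme, 15 min compound preincubation, 45 uM arachidonic acid, 90 min RT, Hepes pH 7.5 with Triton X-100.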
12-hLO inh = blocks human 12-lipoxygenase activity; P18054; purified 12-hLO, xylenol orange hydroperoxide absorbance; Potency, µM (titrated, usually from 57.1 µM), for the others: at the top dose activity change, negative = inhibition, hits mostly inhibitors; hit rate 0.12% among 150,000; AID 1452; note: potency is the fitted concentration of half-maximal effect; nearly all actives have a fitted effect of over 55% in size
Target sequence (P18054 whole entry, looked up): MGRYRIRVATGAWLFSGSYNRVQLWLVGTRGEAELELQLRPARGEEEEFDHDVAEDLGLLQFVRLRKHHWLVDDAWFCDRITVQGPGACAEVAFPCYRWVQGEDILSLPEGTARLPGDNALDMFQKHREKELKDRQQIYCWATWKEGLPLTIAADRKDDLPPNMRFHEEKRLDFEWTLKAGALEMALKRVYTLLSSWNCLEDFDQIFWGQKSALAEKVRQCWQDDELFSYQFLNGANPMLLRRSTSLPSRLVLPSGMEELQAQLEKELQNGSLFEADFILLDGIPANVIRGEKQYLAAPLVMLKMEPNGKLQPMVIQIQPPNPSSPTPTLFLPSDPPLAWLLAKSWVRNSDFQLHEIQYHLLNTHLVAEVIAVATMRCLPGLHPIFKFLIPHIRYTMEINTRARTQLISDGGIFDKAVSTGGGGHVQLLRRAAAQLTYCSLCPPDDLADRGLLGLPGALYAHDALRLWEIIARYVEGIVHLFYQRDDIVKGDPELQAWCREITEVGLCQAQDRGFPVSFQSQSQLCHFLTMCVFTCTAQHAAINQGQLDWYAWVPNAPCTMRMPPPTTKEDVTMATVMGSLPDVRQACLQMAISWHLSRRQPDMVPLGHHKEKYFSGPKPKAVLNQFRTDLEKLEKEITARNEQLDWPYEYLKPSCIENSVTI
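Hydroperoxide output read as Fe(III)-xylenol orange absorbance, 573-to-405 nm ratio, after 30 min reaction with 40 uM arachidonic acid. Enzyme: 150 nM purified human 12hLO, 15 min compound preincubation; 25 mM Hepes pH 7.0, room temperature.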
An asterisk follows results filed as active; ? = inconclusive; . = no result given; [ ] = another dose, or the depositor's remark. Shown are actives, neighbours in structure and some others; about 3.2% of the full set was active somewhere. Unless noted, calls come from the whole dose curve; as a rule, active = well fitted curve in the direction sought with a large enough effect; inconclusive = small, poorly fitted or top-dose-only effect, or another doubt; inactive = no such curve, though single readings can be large; an effect the other way counts as inactive or inconclusive. Unless noted, % is set by controls: 0 for no effect and ±100 for the full control effect.

SMILES	PNC inhibitor	15-hLO-2 inh	12-hLO inh
CC(=O)Nc1cc(C(=O)N2CCCC2)ccc1S(=O)(=O)c1ccc(C)cc1	15.6	8.5%	-4.6%
O=C1c2cccnc2C(=O)N1CO	7.5	-11.2%	2.2%
O=C(Nc1ccc(Cl)cc1Cl)c1cccc(N2C(=O)C=CC2=O)c1	-7.9	-12.2%	-2.4%
COc1ccccc1C1Nc2cccc3cccc(c23)N1	39.9	?	-7.6%
Cc1cnc(NC(=O)CSc2nnc(COc3c(C)cccc3C)o2)s1	-119.3*	.	4.6%
Cc1ccc(OCc2nnc(NC(=O)c3ccco3)s2)c(C)c1	-107.1*	-4.9%	-2.1%
CCC(C)c1ccc(NC(=O)C2CCN(c3ncccn3)CC2)cc1 (stereo unspecified)	?	.	-0.4%
O=C(Nc1ccc(Cl)cc1)Nc1nnc(SCc2ccc(Cl)cc2)s1	-110.8*	.	-1.9%
COCCNC(=O)CN(Cc1ccc2c(c1)OCO2)C(=O)CCC(=O)Nc1nccs1	7.9	-4.0%	-9.3%
CCCCC/C=C\C/C=C\C/C=C\C/C=C\CCCCCC(=O)NCC(=O)O	.	.	7.7%
Cc1cc(C)nc(N/N=C/C=C/c2ccccc2)n1	-104.0*	.	-1.7%
Cc1nc2ccccc2n1CC(=O)NCc1ccccc1	-103.1*	-6.6%	-0.7%
CCCCCn1c(SCCCC)nc2c1c(=O)[nH]c(=O)n2C	4.9	-10.9%	-3.4%
CCN(CC)S(=O)(=O)c1cccc(C(=O)N2CC(O)CC2C(=O)O)c1 (stereo unspecified)	-106.5*	-2.4%	2.4%
Cc1[nH]nc2c1C(c1ccccc1F)CC(=O)N2 (stereo unspecified)	-106.3*	.	9.4%
Cc1cccc(NC2=C/C(=N/S(=O)(=O)c3cccs3)c3ccccc3C2=O)c1	-97.0*	.	0.4%
Cn1c(C(=O)N2CCc3ccccc3C2)cc2oc3ccccc3c21	-118.9*	.	-8.8%
CN(c1ccc(C(=O)NCc2cccnc2)cc1)S(C)(=O)=O	-100.0*	.	-3.1%
CCOC(=O)Cn1c(C)cc(=O)c2ccccc21	5.9	-1.9%	3.3%
CCCn1c(-c2ccc(F)cc2)nc2c(NCCCN(C)C)nc(C)nc21	.	43.6%	-1.5%
O=C(O)CCCCCN1C(=O)/C(=C/c2ccncc2)SC1=S	?	.	-0.4%
NC1C2CN(c3nc4c(cc3F)c(=O)c(C(=O)O)cn4-c3ccc(F)cc3F)CC12 (stereo unspecified)	6.3	4.4%	1.3%
CC(C)(C)NCc1cc2ccccc2[nH]c1=O	-11.2	7.0%	-15.6%
COC(=O)c1c(-c2ccc(C(C)(C)C)cc2)csc1NC(=O)C1C2CCC(O2)C1C(=O)O (stereo unspecified)	-98.3*	.	-3.8%
C=CCc1c(C)nc(SC)nc1Nc1ccc(C(C)=O)cc1	14.5	12.9%	-9.2%
SMILES	PNC inhibitor	15-hLO-2 inh	12-hLO inh
N#Cc1c(-c2cccnc2)c2c([nH]c1=S)CCCC2	22.2	20µM*	-18.6%
Cc1ccccc1OCc1nc(-c2ccc(-n3cccc3)cc2)no1	2.1	7.7%	-2.2%
CS(=O)(=O)N(CC(=O)NCCSc1ccccn1)c1cccc2ccccc12	4.6	.	-0.9%
CCOC(=O)Cc1nnc(NC(=O)CSc2nncn2C)s1	-3.7	5.6%	-1.6%
C/C=C1/NN(CCCN2CCN(c3cccc(Cl)c3)CC2)C(=O)N1CCOc1ccccc1	.	50.3%[0.0915 µM]	0.7%[0.00818 µM]
CSc1cc2c(cc1C(F)(F)F)N(C(=O)Nc1cccnc1)CC2	.	11.8%	-1.8%
Cc1noc(C)c1C(=O)N1CCC[C@@]2(CCN(Cc3ccc(C#N)cc3)C2)C1	.	1.8%	-3.1%
O=C1CC(N2CCN(C/C=C/c3ccccc3)CC2)C(=O)N1Cc1cccs1 (stereo unspecified)	-12.8	6.7%[2.29 µM]	6.1%
CCCC1C(C#N)=C(N)Oc2n[nH]c(C(C)(C)C)c21 (stereo unspecified)	-113.6*	5.5%	2.9%
COc1ccc(-c2nc(NC(=O)c3cc(C(C)(C)C)nn3C)sc2C)cc1	-13.8	34.9%	?
Nc1nc(CN2CCN(Cc3ccc4c(c3)OCO4)CC2)nc(Nc2ccccc2)n1	-129.2*	38.3%	0.7%
C[C@H]1Cc2c(COc3ccccc3)nc3c(c2CO1)CN(S(=O)(=O)c1ccc2c(c1)OCCN2C)CC3	.	.	-0.3%[11.4 µM]
COc1ccc(C2C(C(=O)Nc3cccnc3)=C(C)Nc3nc(-c4cccs4)nn32)cc1 (stereo unspecified)	-8.2	.	-4.6%
CC(C(=O)N1CCN(c2ccc(Cl)cc2)CC1)c1ncc(C(F)(F)F)cc1Cl (stereo unspecified)	41.0	-1.5%	2.0%
O=C(Nc1ccccc1C(=O)NCc1ccco1)c1ccco1	24.8	-0.4%	2.3%
CC(=O)N1CC=C2C(C#N)=C(N)C(C#N)(C#N)[C@H](c3ccoc3)[C@H]2C1	?	3.1%	-1.7%
CCCn1c(SCC(=O)N2CCCc3ccccc32)nnc1-c1ccccn1	11.0	1.6%	-2.6%
CC(C)Sc1nnc(Cn2c(=O)sc3ccccc32)n1-c1ccccc1	-25.9	.	0.0%
CC(C)C[C@@H](CC(=O)N[C@@H](CCC(=O)O)CC(=O)O)NC(=O)[C@@H]1CCCC[C@H]1NC(=O)C[C@H](CCCN)NC(=O)C[C@H](Cc1c[nH]c2ccccc12)NC(=O)[C@@H]1CNCC[C@H]1N	.	.	-9.7%
O=C(c1ccncc1)N1CCC2(CCCN(c3ccccc3)C2)CC1	.	0.7%	0.6%
O=C1CN2CCN(CC2)CC(=O)Nc2ccc(cc2)S(=O)(=O)c2ccc(cc2)NC(=O)CN2CCN(CC2)CC(=O)Nc2ccc(cc2)S(=O)(=O)c2ccc(cc2)N1	.	1.1%[11.4 µM]	-1.8%[11.4 µM]
CSc1nnc(Cn2c(=O)sc3ccccc32)n1-c1ccccc1	-105.7*	-11.8%	-0.3%
CCOC(=O)C(=CNCC(=O)OC)C(=O)OCC	1.6	3.6%[11.4 µM]	-0.3%
Cc1nonc1NC(=O)c1ccc(Cl)c(S(=O)(=O)N2CCCCC2)c1	-2.1	-8.7%	-5.7%
Cc1cc(C(F)(F)F)n2nc(C(=O)O)c(Cl)c2n1	-89.8*	8.6%	5.2%
SMILES	PNC inhibitor	15-hLO-2 inh	12-hLO inh
O=C(Cn1c(=O)[nH]c2ccsc2c1=O)NC1CCCCCC1	-100.0*	.	-1.7%
CN1CCN(c2ncc3nc(-c4cc(F)cc(F)c4)c(=O)n(-c4ccccc4)c3n2)CC1	.	2.6%	-17.1%
CCCOc1ccc(/C=N/Nc2ccccc2[N+](=O)[O-])c(OCCC)c1	?	.	-3.9%
CCOC(=O)c1cn(Cc2cccc(Cl)c2)nn1	-113.8*	.	1.0%
Cc1cc(S(=O)(=O)N2CCN(c3c(C)cccc3C)CC2)ccc1F	-7.6	-15.3%	4.9%
Cc1ccc(-c2cc(C(=O)N3CCCc4ccccc43)c3ccccc3n2)cc1	?	5.1%	-5.4%
CC1CCC2C(C)(C)C3CC12CC[C@]3(C)O (stereo partly specified)	.	1.3%	-0.5%
CC(C)c1nc2oc3c(NCC4CCCO4)ncnc3c2c2c1CCC2 (stereo unspecified)	-97.9*	6.2%	-1.1%
c1ccc2cc(CSCc3nc4ccccc4[nH]3)ccc2c1	?	.	1.8%
CC(C)(C)n1ncc2c(=O)n(CC(=O)Nc3ccc4c(c3)OCO4)cnc21	-15.1	-0.7%	-6.6%
O=C(c1csnn1)N1CCC[C@@]2(CCN(C(c3ccccc3)c3ccccc3)C2)C1	.	4.4%	2.9%
O=C(Oc1cccc2c(OC(=O)N3CCCC3)cccc12)N1CCCC1	-100.0*	.	0.2%

Bioassay records (PubChem)
